Results published in PubChem BioAssay (Tox21).
Values without a mark were called inactive. Results filed as inconclusive are left out. Where a call stands in place of a potency, no number is given. The source made the active and inactive calls. Unless noted, calls come from the whole dose curve.

Legend:
[1] = Nuclear factor erythroid 2-related factor 2/antioxidant responsive element (Nrf2/ARE) small molecule agonists: qHTS cell viability counter screen in human keratinocytes (AID 1919968; active = well fitted curve in the direction sought with a large enough effect in the repeat runs; an effect the other way counts as inactive or inconclusive; note: nearly all actives have a fitted effect of over 55% in size)
Method in brief: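 Stably transfected HaCaT (KeratinoSens), 1,500/well. Test agents in DMSO were applied for 23 h, 37 C/5% CO2. CellTiter-Fluor was incubated 1 h before the fluorescence read.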

[2] = Nuclear factor erythroid 2-related factor 2/antioxidant responsive element (Nrf2/ARE) small molecule agonists: luciferase reporter gene qHTS assay in human keratinocytes (AID 1919969); note: nearly all actives have a fitted effect of over 35% in size; note: potency is the fitted concentration of half-maximal effect
[3] = biological target: Gonadotropin-releasing hormone receptor (Homo sapiens) (UniProt P30968); experiment: Human gonadotropin-releasing hormone receptor (GnRHR) small molecule agonists, calcium flux assay in GnRHR-HEK293 cells (AID 1920063); note: nearly all actives have a fitted effect of over 35% in size
Chain of Gonadotropin-releasing hormone receptor (Homo sapiens) (P30968 whole entry, looked up): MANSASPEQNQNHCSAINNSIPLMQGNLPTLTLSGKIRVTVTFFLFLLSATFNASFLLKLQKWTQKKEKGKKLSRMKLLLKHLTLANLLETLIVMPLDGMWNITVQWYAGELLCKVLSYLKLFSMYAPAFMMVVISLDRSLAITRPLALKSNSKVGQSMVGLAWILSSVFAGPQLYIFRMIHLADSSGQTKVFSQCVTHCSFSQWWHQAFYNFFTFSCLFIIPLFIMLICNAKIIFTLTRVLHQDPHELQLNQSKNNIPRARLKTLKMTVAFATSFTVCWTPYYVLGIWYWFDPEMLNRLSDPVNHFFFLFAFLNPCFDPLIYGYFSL
Method in brief: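 Stable human GnRHR HEK293 line. 18 h plating, then calcium dye for 1 h at 37 C. Agonist-mode compound addition from DMSO stocks; fluorescence monitored 3 min.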

[4] = biological target: KiSS-1 receptor (Homo sapiens) (UniProt Q969F8); experiment: Human kisspeptin (KISS1R) small molecule agonists, calcium flux assay in KISS1R-HEK293 cells (AID 1920064; active = well fitted curve in the direction sought with a large enough effect in the repeat runs; an effect the other way counts as inactive or inconclusive)
Chain of KiSS-1 receptor (Homo sapiens) (Q969F8 whole entry, looked up): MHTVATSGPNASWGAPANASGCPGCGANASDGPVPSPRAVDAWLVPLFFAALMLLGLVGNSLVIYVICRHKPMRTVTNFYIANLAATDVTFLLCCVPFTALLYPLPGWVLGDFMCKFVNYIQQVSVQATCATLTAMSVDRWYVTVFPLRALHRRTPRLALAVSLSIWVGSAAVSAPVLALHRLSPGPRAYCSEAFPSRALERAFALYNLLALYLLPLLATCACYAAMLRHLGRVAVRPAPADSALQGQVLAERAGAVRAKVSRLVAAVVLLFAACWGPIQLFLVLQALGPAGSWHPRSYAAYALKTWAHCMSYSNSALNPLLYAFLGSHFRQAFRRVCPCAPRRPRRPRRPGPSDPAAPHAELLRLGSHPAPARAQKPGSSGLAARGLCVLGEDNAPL
Method in brief: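 After overnight (18 h) culture at 37 C/5% CO2, human KISS1R-HEK293 cells received calcium dye for 1 h, then test compound; emission at 540 nm (excitation 480 nm) was tracked for 3 min.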

[5] = G protein-coupled receptor (GPCR) small molecule agonists, calcium flux assay: HEK293 wild type cell line counter screen (AID 1920065)
Method in brief: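 Following 18 h incubation at 37 C/5% CO2, plates got calcium dye for 1 h; compounds, ATP or DMSO were then pinned in and fluorescence followed kinetically (480/540 nm).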

[6] = p53 small molecule agonists, cell-based qHTS assay with human liver microsomes: qHTS cell viability counter screen (AID 1963579); note: nearly all actives have a fitted effect of over 45% in size
Method in brief: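 Seed p53RE-bla cells at 4,000 per well; incubate 5 h at 37 C; add compound, human liver microsomes and NADPH; incubate 16 h at 37 C; add CellTiter-Glo; after 30 min at room temperature, read luminescence.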

[7] = p53 small molecule agonists, cell-based qHTS assay with rat liver microsomes: qHTS cell viability counter screen (AID 1963580); note: nearly all actives have a fitted effect of over 45% in size
Method in brief: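 Cytotoxicity counter screen: intracellular ATP read by CellTiter-Glo luminescence in the p53 reporter wells. HCT-116 p53RE-bla cells were treated for 16 h at 37 C alongside rat liver microsomes and NADPH, each 0.5 mg/mL final.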

[8] = p53 small molecule agonists, cell-based qHTS assay: qHTS cell viability counter screen (AID 1963581); note: nearly all actives have a fitted effect of over 45% in size
Method in brief: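 qHTS counter screen: 16 h compound exposure at 37 C of p53RE-bla HCT-116 cells (4,000 per well, seeded 5 h prior), cell viability by ATP luminescence.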

[9] = biological target: 5-hydroxytryptamine receptor 2A (Homo sapiens) (UniProt P28223); experiment: 5-hydroxytryptamine receptor 2A (HTR2A) small molecule antagonists, cell-based qHTS assay (AID 1963586); note: nearly all actives have a fitted effect of over 45% in size
Chain of 5-hydroxytryptamine receptor 2A (Homo sapiens) (P28223 whole entry, looked up): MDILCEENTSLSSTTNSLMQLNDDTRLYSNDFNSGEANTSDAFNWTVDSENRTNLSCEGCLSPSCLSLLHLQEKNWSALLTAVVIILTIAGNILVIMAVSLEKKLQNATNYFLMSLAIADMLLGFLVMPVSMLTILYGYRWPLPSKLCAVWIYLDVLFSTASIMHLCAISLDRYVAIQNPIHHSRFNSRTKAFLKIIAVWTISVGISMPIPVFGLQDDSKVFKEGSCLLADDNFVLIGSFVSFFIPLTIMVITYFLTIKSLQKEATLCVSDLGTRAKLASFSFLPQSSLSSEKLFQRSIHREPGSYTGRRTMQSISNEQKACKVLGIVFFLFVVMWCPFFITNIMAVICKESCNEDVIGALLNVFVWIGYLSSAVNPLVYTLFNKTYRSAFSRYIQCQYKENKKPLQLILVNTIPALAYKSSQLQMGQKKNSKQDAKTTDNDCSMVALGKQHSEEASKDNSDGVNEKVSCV
Method in brief: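 CHO cells stably expressing human HTR2A were plated for 18 h at 37 C, then loaded with calcium dye for 1 h. Compounds were preincubated 5 min at room temperature before DOI (4 nM solution) was added. Kinetic fluorescence was read for 3 min.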

[10] = biological target: Muscarinic acetylcholine receptor M1 (Homo sapiens) (UniProt P11229); experiment: Cholinergic receptor muscarinic 1 (CHRM1) small molecule antagonists, cell-based qHTS assay (AID 1963588); note: nearly all actives have a fitted effect of over 40% in size
Chain of Muscarinic acetylcholine receptor M1 (Homo sapiens) (P11229 whole entry, looked up): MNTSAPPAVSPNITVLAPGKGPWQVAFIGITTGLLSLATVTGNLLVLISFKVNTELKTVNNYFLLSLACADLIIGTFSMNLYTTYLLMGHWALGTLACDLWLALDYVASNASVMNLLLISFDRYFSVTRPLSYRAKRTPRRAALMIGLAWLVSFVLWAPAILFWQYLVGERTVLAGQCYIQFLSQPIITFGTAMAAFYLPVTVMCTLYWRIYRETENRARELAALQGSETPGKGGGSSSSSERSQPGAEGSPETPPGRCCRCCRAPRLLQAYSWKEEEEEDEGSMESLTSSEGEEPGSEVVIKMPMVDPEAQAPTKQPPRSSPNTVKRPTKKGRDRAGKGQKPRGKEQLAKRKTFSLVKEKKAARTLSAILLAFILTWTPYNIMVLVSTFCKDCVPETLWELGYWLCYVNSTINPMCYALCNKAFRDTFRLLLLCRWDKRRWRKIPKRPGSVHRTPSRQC
Method in brief: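 Compounds were tested at 15 concentrations in three independent runs. Dye-loaded CHRM1-CHO cells were exposed 5 min at room temperature before stimulation by acetylcholine added at 50nM. Intracellular calcium was read kinetically on FDSS for 3 min.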

[11] = biological target: Muscarinic acetylcholine receptor M1 (Homo sapiens) (UniProt P11229); experiment: Cholinergic receptor muscarinic 1 (CHRM1) small molecule agonists, cell-based qHTS assay (AID 1963589); note: nearly all actives have a fitted effect of over 35% in size
Method in brief: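 Kinetic fluorescence (1 s intervals) of calcium-sensitive dye in human M1 CHO cells after compound addition; cells pre-incubated 18 h at 37 C/5% CO2 and dye-loaded 1 h.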

[12] = cAMP Responsive Elements (CRE) small molecule agonists, cell-based qHTS assay (AID 1963590)
Method in brief: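 Test agents in DMSO were incubated 3 h at 37 C/5% CO2 with CRE-bla HEK 293T cells seeded 18 h earlier; LiveBLAzer B/G FRET substrate was added and read after 2 h at room temperature.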

[13] = biological target: D(2) dopamine receptor (Homo sapiens) (UniProt P14416); experiment: Dopamine D2 receptor (DRD2) small molecule agonists, cell-based qHTS assay (AID 1963594); note: nearly all actives have a fitted effect of over 35% in size; note: potency is the fitted concentration of half-maximal effect
Chain of D(2) dopamine receptor (Homo sapiens) (P14416 whole entry, looked up): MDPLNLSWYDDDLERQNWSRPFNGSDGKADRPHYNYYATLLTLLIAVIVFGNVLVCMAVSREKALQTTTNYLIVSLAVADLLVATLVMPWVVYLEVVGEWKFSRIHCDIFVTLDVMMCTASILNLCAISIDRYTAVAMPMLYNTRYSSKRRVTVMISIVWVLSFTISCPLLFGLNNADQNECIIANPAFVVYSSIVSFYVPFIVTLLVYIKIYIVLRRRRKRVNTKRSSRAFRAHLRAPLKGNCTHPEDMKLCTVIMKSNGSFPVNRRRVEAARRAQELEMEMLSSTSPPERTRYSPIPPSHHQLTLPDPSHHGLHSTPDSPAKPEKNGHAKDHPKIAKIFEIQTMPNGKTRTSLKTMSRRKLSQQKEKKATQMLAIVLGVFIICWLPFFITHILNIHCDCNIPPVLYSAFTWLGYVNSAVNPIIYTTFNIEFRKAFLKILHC
Method in brief: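 cAMP accumulation in DRD2-HEK293 cells measured by HTRF after 1 h detection; compounds added 10 min before NKH477 (200nM […]) forskolin-analogue stimulation, 30 min at room temperature, with Ro20-1724 present at 0.1 mM final.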

[14] = biological target: D(2) dopamine receptor (Homo sapiens) (UniProt P14416); experiment: Dopamine D2 receptor (DRD2) small molecule antagonists, cell-based qHTS assay (AID 1963595; active = well fitted inhibition curve with a large enough effect in the signal ratio in the repeat runs, with a control signal flat; the % refers to the signal ratio)
Method in brief: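 Readout: HTRF cAMP, cAMP-d2 competing with cellular cAMP for anti-cAMP cryptate, read after 1 h. Cells: DRD2-HEK293. Conditions: 0.1 mM Ro20-1724, 12 nM quinpirole, 200 nM NKH477, 30 min RT.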

[15] = biological target: 5-hydroxytryptamine receptor 2A (Homo sapiens) (UniProt P28223); experiment: 5-hydroxytryptamine receptor 2A (HTR2A) small molecule agonists, cell-based qHTS assay (AID 1963587); note: nearly all actives have a fitted effect of over 30% in size
Method in brief: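 Kinetic calcium-flux fluorescence (2 min, 1 sec intervals) after compound addition in agonist mode. HTR2A-CHO cells were cultured 18 h, then dye-loaded 1 h at 37 C.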

[16] = biological target: Beta-2 adrenergic receptor (Homo sapiens) (UniProt P07550); experiment: Adrenergic beta2 receptor (ADRB2) small molecule agonists, cell-based qHTS assay (AID 1963593);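 note: CHO cells stably overexpressing human ADRB2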
Chain of Beta-2 adrenergic receptor (Homo sapiens) (P07550 whole entry, looked up): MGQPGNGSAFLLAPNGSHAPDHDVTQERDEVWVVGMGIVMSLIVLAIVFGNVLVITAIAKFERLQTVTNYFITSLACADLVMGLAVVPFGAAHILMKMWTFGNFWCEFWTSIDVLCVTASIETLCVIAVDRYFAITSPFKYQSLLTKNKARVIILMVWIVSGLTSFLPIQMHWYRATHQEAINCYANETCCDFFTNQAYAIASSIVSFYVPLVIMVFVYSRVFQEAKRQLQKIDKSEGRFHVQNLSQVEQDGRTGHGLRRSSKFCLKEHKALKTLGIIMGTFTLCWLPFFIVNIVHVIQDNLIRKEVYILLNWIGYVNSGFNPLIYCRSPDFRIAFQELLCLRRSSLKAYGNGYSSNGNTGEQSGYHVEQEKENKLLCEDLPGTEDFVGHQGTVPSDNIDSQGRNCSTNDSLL
Method in brief: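 CHO cells stably over-expressing ADRB2 were plated overnight at 37C, then dosed with compounds plus a stimulation mix containing 100uM IBMX and 25uM Ro-20-1724 for 0.5hr at room temperature. cAMP was measured by HTRF competition, 1hr.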

[17] = cAMP Responsive Elements (CRE) small molecule antagonists, cell-based qHTS assay (AID 1963591; active = well fitted inhibition curve with a large enough effect in the signal ratio in the repeat runs, not every such curve was filed as active; the % refers to the signal ratio)
Method in brief: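 Reporter line CRE-bla HEK 293T in dialyzed-FBS DMEM; cells preincubated 18 h, treated 3 h with compound plus NKH477 (0.25 uM final); LiveBLAzer FRET, 2 h RT.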

[18] = biological target: Beta-2 adrenergic receptor (Homo sapiens) (UniProt P07550); experiment: Adrenergic beta2 receptor (ADRB2) small molecule antagonists, cell-based qHTS assay (AID 1963592); note: series mostly up to about 92 µM; nearly all actives have a fitted effect of over 50% in size
Method in brief: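 Assay format: CHO-ADRB2 cells, 18-20hr seeding at 37C/5% CO2, then compound plus 1nM isoproterenol agonist mix for 0.5hr RT. Homogeneous time-resolved fluorescence cAMP detection after 1hr, expressed as 665/615 nm ratio.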

Compound: O=C1CN=C(c2ccccc2)c2cc(Cl)ccc2N1CC1CC1
- Potency [1]: inactive
- Potency [2]: inactive
- Potency [3]: inactive
- Potency [4]: inactive
- Potency [5]: inactive
- Potency [6]: inactive
- Potency [7]: inactive
- Potency [8]: inactive
- Potency [9]: inactive
- Potency [10]: inactive
- Potency [11]: inactive
- Potency [12]: inactive
- Potency [13]: inactive
- Potency [14]: inactive

Compound: CCOC(=O)CCN(SN(C)C(=O)Oc1cccc2c1OC(C)(C)C2)C(C)C
- Potency [1]: inactive
- Potency [2]: 61.1 µM (active)
- Potency [3]: inactive
- Potency [4]: inactive
- Potency [5]: inactive
- Potency [6]: inactive
- Potency [7]: inactive
- Potency [8]: inactive
- Potency [9]: inactive
- Potency [15]: inactive
- Potency [10]: inactive
- Potency [16]: inactive
- Potency [13]: inactive

Compound: O=S(=O)(O)F
- Potency [1]: inactive
- Potency [2]: inactive
- Potency [3]: inactive
- Potency [4]: inactive
- Potency [5]: inactive
- Potency [6]: inactive
- Potency [7]: inactive
- Potency [8]: inactive
- Potency [15]: inactive
- Potency [10]: inactive
- Potency [11]: inactive
- Potency [12]: inactive
- Potency [17]: inactive
- Potency [18]: inactive
- Potency [13]: inactive
- Potency [14]: inactive

Compound: CCC1(c2ccccc2)C(=O)N(COC)C(=O)N(COC)C1=O
- Potency [1]: inactive
- Potency [2]: inactive
- Potency [3]: inactive
- Potency [4]: inactive
- Potency [5]: inactive
- Potency [6]: inactive
- Potency [7]: inactive
- Potency [8]: inactive
- Potency [15]: inactive
- Potency [10]: inactive
- Potency [12]: inactive
- Potency [17]: inactive
- Potency [18]: inactive
- Potency [16]: inactive
- Potency [13]: 10.6 µM (active)
- Potency [14]: inactive

Compound: CN(C)C1CSSSC1
- Potency [1]: inactive
- Potency [2]: 61.1 µM (active)
- Potency [3]: inactive
- Potency [4]: inactive
- Potency [5]: inactive
- Potency [6]: inactive
- Potency [7]: inactive
- Potency [8]: inactive
- Potency [9]: inactive
- Potency [15]: inactive
- Potency [11]: inactive
- Potency [12]: inactive
- Potency [18]: inactive
- Potency [16]: inactive
- Potency [13]: inactive
- Potency [14]: inactive

Compound: C[N+](C)=CCl
- Potency [1]: inactive
- Potency [2]: inactive
- Potency [3]: inactive
- Potency [4]: inactive
- Potency [5]: inactive
- Potency [6]: inactive
- Potency [7]: inactive
- Potency [8]: inactive
- Potency [15]: inactive
- Potency [10]: inactive
- Potency [11]: inactive
- Potency [12]: inactive
- Potency [17]: inactive
- Potency [18]: inactive
- Potency [13]: inactive

Compound: CCOC1Oc2ccc(OS(C)(=O)=O)cc2C1(C)C (stereo not drawn)
- Potency [1]: inactive
- Potency [2]: inactive
- Potency [3]: inactive
- Potency [4]: inactive
- Potency [5]: inactive
- Potency [6]: inactive
- Potency [8]: inactive
- Potency [9]: inactive
- Potency [15]: inactive
- Potency [10]: inactive
- Potency [11]: inactive
- Potency [12]: inactive
- Potency [17]: inactive
- Potency [18]: inactive
- Potency [16]: inactive
- Potency [13]: inactive
- Potency [14]: inactive

Compound: CNC(=O)/C=C(\C)OP(=O)(OC)OC
- Potency [1]: inactive
- Potency [2]: inactive
- Potency [3]: inactive
- Potency [4]: inactive
- Potency [5]: inactive
- Potency [7]: inactive
- Potency [8]: inactive
- Potency [9]: inactive
- Potency [15]: inactive
- Potency [10]: inactive
- Potency [11]: inactive
- Potency [12]: inactive
- Potency [17]: inactive
- Potency [18]: inactive
- Potency [13]: inactive
- Potency [14]: inactive

Compound: O=C(C(Cl)(Cl)Cl)C(Cl)(Cl)Cl
- Potency [1]: inactive
- Potency [2]: inactive
- Potency [3]: inactive
- Potency [4]: inactive
- Potency [5]: inactive
- Potency [6]: inactive
- Potency [7]: inactive
- Potency [15]: inactive
- Potency [10]: inactive
- Potency [11]: inactive
- Potency [12]: inactive
- Potency [17]: inactive
- Potency [18]: inactive
- Potency [13]: inactive
- Potency [14]: inactive
